Assays:
[1] = biological target: T1, Aspartate--tRNA(Asp/Asn) ligase (Mycobacterium tuberculosis (strain ATCC 25618 / H37Rv)) (UniProt P9WFW3); experiment: Assay for Asp RNA synthetase-1 from Mycobacterium tuberculosis; assay type: functional; design: scale not given: direction of the effect not stated beside the values; conditions: 30 µM; also: in the data most compounds retested in dose-response had high values
T1 sequence (whole entry): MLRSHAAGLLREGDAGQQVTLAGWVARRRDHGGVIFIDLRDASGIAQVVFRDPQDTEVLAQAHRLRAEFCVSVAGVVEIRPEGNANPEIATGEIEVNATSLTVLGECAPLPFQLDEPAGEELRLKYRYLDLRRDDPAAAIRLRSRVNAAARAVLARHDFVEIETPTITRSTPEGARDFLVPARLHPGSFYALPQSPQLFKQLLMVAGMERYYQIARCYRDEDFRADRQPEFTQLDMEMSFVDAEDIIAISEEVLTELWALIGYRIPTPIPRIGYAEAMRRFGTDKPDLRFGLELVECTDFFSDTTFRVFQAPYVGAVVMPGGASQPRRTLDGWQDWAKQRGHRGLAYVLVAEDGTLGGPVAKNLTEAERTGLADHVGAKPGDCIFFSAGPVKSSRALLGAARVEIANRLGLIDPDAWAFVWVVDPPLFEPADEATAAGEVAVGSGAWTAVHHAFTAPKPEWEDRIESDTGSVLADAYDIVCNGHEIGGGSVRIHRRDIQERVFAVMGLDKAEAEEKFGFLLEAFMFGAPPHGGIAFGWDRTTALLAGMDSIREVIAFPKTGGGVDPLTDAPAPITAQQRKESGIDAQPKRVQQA

[2] = biological target: Shiga toxin 2 (Escherichia coli O157:H7) (UniProt P09385+P09386); experiment: E. coli 0.157:H7 Shiga Toxin SOP - stx2 screening assay; assay type: functional; design: scale not given: direction of the effect not stated beside the values; conditions: 30 µM

Structure (SMILES)	Percent Effect [1] [%]	Percent Effect [2] [%]
CC(=O)Nc1nc(C(=O)NC(C)c2ccc3c(c2)OCCO3)cs1 (stereo not drawn)	-1.73	7.36
COc1ccc(OCC(=O)NC(C)c2ccccc2)c(C(=O)O)c1 (stereo not drawn)	-1.11	-9.07
Cc1cnc2n1CCN(C)C21CCN(C(=O)CC(C)C)CC1	-4.25	-6.62
COc1cc(NC(=O)Cn2ccc3sc(C)cc3c2=O)cc(OC)c1	-2.26	0.557
Cc1noc([C@@H]2CC[C@@H]3[C@@H](CCN3S(=O)(=O)C3CC3)O2)n1	0.155	-17.9
Cc1cccc(CN2C[C@@H]3COC[C@]3(CNC(=O)c3ccsc3)C2)n1	-2.88	-15.8
Cc1ccccc1CNc1nc(O)cc(C2CC(=O)N(C)C2)n1 (stereo not drawn)	-2.9	0.153
CN(C)C(=O)N1CCN(Cc2cnn(C)c2)CC2(CNC(=O)C2)C1 (stereo not drawn)	2.15	-5.82
CC(O)CNC(=O)NCc1cccnc1OC1CCCC1 (stereo not drawn)	-4.34	-12.4
Cc1nnc(N2CCC(CS(N)(=O)=O)CC2)c(C#N)c1C	6.31	21.6
CC(C)c1nn(C)c(Cl)c1CNC1CCOc2ccccc21 (stereo not drawn)	1.57	27.5
Cc1nn(C)c(Cl)c1C1CCCN1CC(=O)NCc1ccccn1 (stereo not drawn)	-2.78	-10.8
Cc1ccc(CN2C[C@@H]3COC[C@H](C(=O)N4CCCCO4)[C@@H]3C2)o1	1.57	-5.34
CCS(=O)(=O)NC[C@]12COC[C@H]1CN(Cc1cccc(OC)c1)C2	0.596	1.39
COc1cccc(CN2CCN(C(=O)CN3CCOCC3)CC2)n1	-3.48	-2.5
Clc1ccccc1-c1nc(CNCCn2cccn2)cs1	-1.68	15.3
CCc1nc(CN2CCCC(NCc3nc4cccnc4[nH]3)C2)no1 (stereo not drawn)	-3	-27.7
Nc1cc(CCCNC(=O)NC2CC2)nn1-c1ccccc1	-4.03	-2.96
COCC1CN(Cc2ccc(OC)cc2)Cc2nn(C)cc21 (stereo not drawn)	14.5	-22.6
O=C(CCNC(=O)C1CCCC1)NCc1cccnc1-n1cncn1	0.59	23.7
Cc1cc(-c2cnc(N3CCN(C)CC3)nc2-c2ccc(C)s2)on1	-3.23	-24.7
CC(C)c1ccc(C(O)Cn2c(=O)c(C#N)cn(C3CC3)c2=O)cc1 (stereo not drawn)	2.61	14.3
CCc1csc(CCNC(=O)C2CC(=O)N(C(C)C)C2)n1 (stereo not drawn)	-1.9	-30.4
CS(=O)(=O)N1CCC2(CN(C(=O)c3cccnc3)C2)C1	-2.07	-24.7
Cc1nc(CN2C(=O)COC3(CCN(Cc4ccco4)CC3)C2C)cs1 (stereo not drawn)	-2.99	-19.9

Structure (SMILES)	Percent Effect [1] [%]	Percent Effect [2] [%]
Cc1cnn(CC2CCCN2C(=O)c2cc3c(F)cccc3[nH]2)c1 (stereo not drawn)	4.86	-37.3
c1ccc2sc(CN3CCCC3c3noc(C4CC4)n3)nc2c1 (stereo not drawn)	-1.34	3.03
Cc1cnn(C2CCCN(C(=O)c3sccc3-n3cnnn3)C2)c1 (stereo not drawn)	-2.01	-40.9
COC(=O)NCc1cc2n(n1)CCCN(C(C)=O)C2	-4.82	15.5
O=C1CC(c2cccnc2)C2(CCN(S(=O)(=O)C3CC3)CC2)N1 (stereo not drawn)	-1.76	4.96
Cc1ccc(-c2cccc(-c3ccn(CCN4CCCC4)n3)c2)nn1	-1.26	-13.8
O=C(NCc1ccc(F)cc1)N1CCC(C2OCCO2)CC1	3.59	1.94
CS(=O)(=O)N[C@@H]1CCO[C@]2(CCN(C(=O)C3=CCCC3)C2)C1	3.41	-0.907
COc1ccc2c(c1)CN(Cc1nc3ccsc3c(=O)[nH]1)CC2	-2.11	10.8
COC[C@@]12CCO[C@@H]1CCN(Cc1ccccc1F)C2	0.843	-24.5
CCS(=O)(=O)N1CCCc2ccc(NC(=O)Cc3ccc(F)cc3)cc21	3.34	7.51
Cc1nc(C)n(CC2CCCN(Cc3nc(C)c(C)o3)C2)n1 (stereo not drawn)	7.92	5.16
Cc1ccc(C(=O)N2CCN(CCC(C)(C)C)CC2)c(=O)[nH]1	-4.54	1.57
CCOCCn1nc(C)cc1C(=O)N1CC[C@](C)(O)[C@H](C)C1	-4.03	4.67
CCc1c(C(=O)NC2CCS(=O)(=O)C2)cnn1-c1ccc(F)cc1 (stereo not drawn)	-1.69	9.21
COc1ccc(CCN2CCC(N3CCN(C)C3=O)CC2)cc1	-1.97	0.371
CCc1nc(CC(=O)N2CCCC2Cn2cccn2)cs1 (stereo not drawn)	0.426	10.2
Cc1nc(N2CCN(C)CC2)ncc1C(=O)N1CCC(O)(CO)CC1	3.4	5.75
Cc1ccc(NC(=O)C2CSCN2C(=O)c2cnn(C)c2)c(C)c1 (stereo not drawn)	0.456	-0.207
Cc1ccc(-c2nc(CN3CCc4c(ncn4C)C3)cs2)o1	-4.21	0.313
CN(C(=O)C1CSCN1S(=O)(=O)c1ccc(F)cc1)C1CC1 (stereo not drawn)	-0.268	7.34
Cc1nc(O)c2nnn(C[C@H]3CCCN3C(=O)CCC3CCCC3)c2n1	2.01	13
COc1cccc(CCNC(=O)CN2CCN(C)CC2C)c1 (stereo not drawn)	0.495	20
CN(c1ccncn1)C1CC2(CCN(C(=O)c3ccsc3)C2)C1 (stereo not drawn)	-8.13	-32.2
